Assay results: PubChem BioAssay AID686978 (National Center for Advancing Translational Sciences (NCATS), 2013)
Hit rate of the full screen: of about 420,000 compounds, about 64,000 (15%) were called active. Another 27% or so got no clear call; they are omitted. Calls follow the shape of the dose curve; as a rule, active = well fitted inhibition curve with a large enough effect; inconclusive = small, poorly fitted or top-dose-only effect; inactive = flat fitted curve, though single readings scatter. A selection follows.

Assay: qHTS for Inhibitors of human tyrosyl-DNA phosphodiesterase 1 (TDP1): qHTS in cells in absence of CPT; also: nearly all actives have a fitted effect of over 55% in size
Settings: DT40 Tdp1-/- hTDP1 cells, no CPT, ATP luminescence, 48 h; activity change, negative = growth inhibition: at 46.2 µM (top of the series)
Method in brief: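 Growth of hTDP1-complemented DT40 Tdp1-knockout cells is measured by ATP luminescence after at least 48 hr compound exposure at 37 °C, with DMSO substituting for the 20 nM CPT used in the parallel screen.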
% is scaled to controls: 0 for no effect and ±100 for the full control effect; potency is read from the fitted curve at half-maximal effect.

Row | SMILES | activity change, negative = growth inhibition | Potency
1 | COC(=O)Cc1cnc(NC(=O)CSc2nc(C(C)C)cc(=O)[nH]2)s1 | 2.03% (inactive) | 
2 | CCOC(=O)COc1cc(OCC(=O)OCC)c2c(=O)cc(-c3ccccc3)oc2c1 | -24.5% (inactive) | 
3 | Cc1nc([N+](=O)[O-])c(NCCCO)n1Cc1ccccc1 | 2.67% (inactive) | 
4 | CC1=C(C(=O)OCc2ccccc2)C(c2ccc(C(F)(F)F)cc2)NC(=O)N1CCCCCC(=O)O (configuration not stated) | -0.318% (inactive) | 
5 | COc1ccccc1S(=O)(=O)c1c(C)cc(C)[nH]c1=O | 3.84% (inactive) | 
6 | COC(=O)N/N=C/c1c[n+]([O-])c2ccccc2[n+]1[O-] |  | 0.0422 µM (active)
7 | CCN1/C(=C/c2ccc3ccc(C)cc3[n+]2CC)Sc2ccccc21 |  | 2.06 µM (active)
8 | CSc1ncnc2sc(C)c(C)c12 | -11.7% (inactive) | 
9 | CCOC(=O)c1sc(-c2cccc([N+](=O)[O-])c2)cc1N | -5.43% (inactive) | 
10 | O=C(COc1ccccc1[N+](=O)[O-])N/N=C/c1ccc[nH]1 | -15.9% (inactive) | 
11 | Cc1ccc(C(=O)NC(=S)Nc2ccc3[nH]c(=O)[nH]c3c2)cc1C | 3.34% (inactive) | 
12 | CNC(=O)c1ccsc1NC(=O)c1ccc(S(=O)(=O)N2CCc3ccccc32)cc1 |  | 18.4 µM (active)
13 | COc1ccc(NC(=O)CN(C)S(=O)(=O)c2ccccc2)cc1OC | -13.2% (inactive) | 
14 | Cc1ccc(C(=O)Oc2ccc(C(=S)N3CCOCC3)cc2)cc1 | -1.68% (inactive) | 
15 | COc1ccc(Cn2ccc3nc(C)c(C(=O)Nc4ccc(C)c(F)c4)cc3c2=O)cc1 | -22.8% (inactive) | 
16 | FC(F)(F)c1cccc(Nc2ncnc3ccccc23)c1 |  | 18.4 µM (active)
17 | Cc1cc(C)cc(OCC(=O)NNC(=O)CCN2C(=O)c3ccccc3C2=O)c1 | -13.1% (inactive) | 
18 | CCOC(=O)C1=C(C)NC(C)=C(C(=O)OCC)C1C1=COCCO1 | -26% (inactive) | 
19 | COc1ccc(N2CCN(C(=O)c3ccc(N4CCCCS4(=O)=O)cc3)CC2)cc1 | -14.6% (inactive) | 
20 | S=c1[nH]nc(/C=C/c2ccccc2)o1 | -6.07% (inactive) | 
21 | Brc1ccc(-c2csc(N/N=C/c3ccc4c(c3)OCO4)n2)cc1 |  | 8.2 µM (active)
22 | CC(C)NC(=O)c1ccccc1S(=O)c1ccccc1C#N (configuration not stated) | -23.9% (inactive) | 
23 | O=C(CN1CCC(NC(=O)C2CC2)CC1)Nc1ccccc1[N+](=O)[O-] | -8.6% (inactive) | 
24 | COc1cc(OC)c(NC(=O)c2cnc(N3CCCC3)nc2C)cc1Cl | -19.9% (inactive) | 
25 | Cc1nn(-c2ccc(N3CCCCC3)nn2)c(C)c1CCC(=O)NCc1ccccc1F | -9.4% (inactive) | 

Row | SMILES | activity change, negative = growth inhibition | Potency
26 | O=S(=O)(NC1CCCCC1N1CCC(O)CC1)c1ccc(Cl)cc1 (configuration not stated) | 16.4% (inactive) | 
27 | CCn1c2c(c(=O)n3ncc(C(=O)N4CCN(c5ccccc5)CC4)c13)CN(Cc1ccc(OC)cc1)CC2 |  | 16.4 µM (active)
28 | COc1ccccc1Cn1c(=S)[nH]c2cc(C(=O)N3CCN(C)CC3)ccc2c1=O |  | inactive
29 | O=C(Nc1ccccc1Cl)/C(Cl)=C(\Cl)S(=O)c1ccccc1 (configuration not stated) |  | 0.206 µM (active)
30 | Cc1ccc2nc(-c3cccc(Br)c3)cc(C(=O)Nn3cnnc3)c2c1 | 6.51% (inactive) | 
31 | Cc1oc(-c2ccccc2F)nc1CN1CCC(C(=O)NCCc2ccc(Cl)cc2)CC1 |  | 16.4 µM (active)
32 | Cc1ccc(Cl)cc1NC(=O)CSc1nccn1C | -0.404% (inactive) | 
33 | COc1ccc(/C=C2\N=C3CCCN3C2=O)cc1 | 21.3% (inactive) | 
34 | Cc1cccc2cc(CN(Cc3ccc4c(c3)OCO4)Cc3nnnn3C3CCCC3)c(=O)[nH]c12 |  | 16.4 µM (active)
35 | OCC1(CCc2ccccc2)CCN(Cc2ccc3nsnc3c2)CC1 | -29.8% (inactive) | 
36 | O=C(NC(Cc1c[nH]c2ccccc12)C(=O)O)/C(=C/c1ccco1)NC(=O)c1ccccc1 (configuration not stated) | -0.131% (inactive) | 
37 | CCS(=O)(=O)Nc1cc(C(=O)N2C[C@@H](C)O[C@@H](C)C2)c2c(c1)nc(-c1ccccc1)n2C | -3.48% (inactive) | 
38 | Cc1cccc(-n2cnc(C(=O)NNC(=S)Nc3ccccc3)c2)n1 |  | 23.1 µM (active)
39 | N#Cc1ccccc1NC(=O)c1ccc2c(c1)OCO2 | -7.95% (inactive) | 
40 | COc1ccc(OCC(=O)NNC(=O)C2CCC2)cc1 | -5.78% (inactive) | 
41 | Cc1ccc(CN2CCCn3nc(C(=O)NCc4ccccc4Cl)cc3C2=O)cc1 |  | 25.9 µM (active)
42 | Nc1c(N(CCCO)C(=O)C2CCCC2)c(=O)[nH]c(=O)n1Cc1ccccc1 | 13.1% (inactive) | 
43 | CCOC(=O)C1(Cc2ccc(Cl)cc2)CCN(C(=O)C2=NNC(=O)CC2)CC1 | -2.39% (inactive) | 
44 | O=C(Nc1ccccc1)/C(=C/c1ccc([N+](=O)[O-])cc1)NC(=O)c1ccccc1 | -20.7% (inactive) | 
45 | O=C(Nc1ccc(N2CCOCC2)cc1)c1ccc2c(c1)OCO2 | -28.4% (inactive) | 
46 | CCN(CC)CCCNC(=O)CCn1nc(-c2ccc(Cl)cc2)ccc1=O | -12.9% (inactive) | 
47 | COc1ccc(/C(O)=C2\C(=O)C(=O)N(Cc3ccco3)C2c2ccc(OC)cc2OC)cc1 (configuration not stated) | -12.4% (inactive) | 
48 | CC[C@H](C)[C@@H](C(=O)N1CCNCC1)n1cc([C@@H](N)Cc2ccc(O)cc2)nn1 | -10.6% (inactive) | 
49 | Cc1cccc(NC(=S)Nc2ccc(Br)cc2)c1 |  | 16.4 µM (active)
50 | COc1cccc(NC(=O)N(C)C[C@@H]2Oc3ncc(Br)cc3C(=O)N([C@@H](C)CO)C[C@H]2C)c1 | -25.5% (inactive) | 

Row | SMILES | activity change, negative = growth inhibition | Potency
51 | COC(=O)C(C(=O)Nc1cccc(Cl)c1C)C1CCCC1 (configuration not stated) | -25.4% (inactive) | 
52 | CN(C)c1nc2n(c(=O)n1)CCO2 | -3.42% (inactive) | 
53 | Cn1ccc(NC(=O)Nc2ccc(Cl)cc2)n1 | -0.619% (inactive) | 
54 | COc1cccc(C(=O)N/N=C(\C)c2cccc(NC(=O)c3ccc(F)cc3)c2)c1OC |  | 23.1 µM (active)
55 | COC(C[C@H](O)CC(=O)COCc1ccccc1)OC | -13.3% (inactive) | 
56 | CCCCCCCCCCCCCCCCO | 4.89% (inactive) | 
57 | Cc1ccccc1NC(=O)NNC(=O)OC(C)(C)C | -0.379% (inactive) | 
58 | CCOC(=O)CCC(=O)OCC(=O)NC(C)C1CC2CCC1C2 (configuration not stated) | -12.4% (inactive) | 
59 | COc1cc(NC(=O)COC(=O)CSc2ccc3ccccc3c2)c(C)cc1[N+](=O)[O-] | -20.6% (inactive) | 
60 | COc1cccc(CNC(=O)CCC2CCCN(C(=O)c3cc(C)[nH]n3)C2)c1 (configuration not stated) | -16.4% (inactive) | 
61 | CC(C)CNC(=O)COC(=O)/C=C/c1ccccc1[N+](=O)[O-] | -0.949% (inactive) | 
62 | CCc1[nH]nc(C(=O)N2CCCC(CNS(=O)(=O)c3cccs3)C2)c1C (configuration not stated) | -1.36% (inactive) | 
63 | O=C(NC1CCCCC1)C1CCCN(S(=O)(=O)c2cccs2)C1 (configuration not stated) | -20.7% (inactive) | 
64 | CCc1c(O)cc2n(c1=O)-c1ccccc1C2(C)C | -23.2% (inactive) | 
65 | O=C(NCc1nnc(SCC(=O)N2CCCc3ccccc32)o1)c1ccccc1F | 2.14% (inactive) | 
66 | CN(C)c1ncc2nc(-c3ccc(F)cc3)c(=O)n(Cc3ccc(F)cc3)c2n1 | 15.1% (inactive) | 
67 | COc1ccccc1NC(=O)C1=C(C)Nc2ncnn2C1c1ccc(C)o1 (configuration not stated) | 6.2% (inactive) | 
68 | COC(=O)c1ccc(S(=O)(=O)N2CCC(c3nc4ccccc4o3)CC2)cc1 | -27.1% (inactive) | 
69 | CC(C)c1ccc(NC(=O)Cn2nnc(C(=O)NCCc3ccccc3)c2N)cc1 | 5.52% (inactive) | 
70 | Cc1ccc(NC(=O)Cn2cnc3c(OCc4ccccc4)ncnc32)cc1C | -17.5% (inactive) | 
71 | COc1cc(OC)c(NC(=O)c2cc(S(=O)(=O)N3CCCC3)cn2C)cc1Cl | -7.62% (inactive) | 
72 | Cc1cccc(N(C(=O)Cn2nnc(-c3ccc(C)o3)n2)C(C(=O)NC2CCCC2)c2ccncc2)c1 (configuration not stated) | -18.7% (inactive) | 
73 | Cc1cc(Br)ccc1NC(=S)NC1CCCC1 | -20.4% (inactive) | 
74 | C[C@H](NC(=O)NCCc1ccccc1)C(=O)O | 3.87% (inactive) | 
75 | O=C(NCc1ccc2c(c1)OCO2)c1sccc1Br | -12.3% (inactive) | 

Row | SMILES | activity change, negative = growth inhibition | Potency
76 | O=C(O)C1=C[C@H](c2cccs2)C[C@H](OCCCCO)O1 | -2.91% (inactive) | 
77 | Cc1ccc(NC(=O)c2cn3c4c(ccc(Cl)c4c2=O)OC(C)C3)cc1C (configuration not stated) | -2.41% (inactive) | 
78 | O=C1Nc2ccc(Br)cc2/C1=N/N=C/C1=C(N2CCOCC2)C(=C\c2ccccc2)/CC1 |  | 23.1 µM (active)
79 | O=C(CN1C(=O)NC2(CCOc3ccccc32)C1=O)Nc1cccc([N+](=O)[O-])c1 (configuration not stated) |  | 20.6 µM (active)
80 | CSc1ncccc1C(=O)Nc1nc2ccc(F)cc2s1 | -12% (inactive) | 
81 | Cc1ccc(-c2c(N)nc3ncccn23)cc1 | 6.62% (inactive) | 
82 | CCOC(=O)c1ccccc1NC(=O)COC(=O)CCC(=O)N1CCOCC1 | -1.44% (inactive) | 
83 | O=C(COC(=O)c1ccc(F)cc1)NCCCc1ccccc1 | 16.5% (inactive) | 
84 | Cc1ccccc1CN1CCC(CNC(=O)c2cc3ccc4cccnc4c3[nH]2)CC1 |  | 23.1 µM (active)
85 | COc1ccc(/C=C/c2c(-c3cccc(C)c3)oc3ccc(-c4ccc5c(c4)OCO5)cc23)cc1 | -6.57% (inactive) | 
86 | COc1ccc(-c2ccc(Nc3ccc(S(=O)(=O)N4CCCC4)cc3)nn2)cc1OC |  | 18.4 µM (active)
87 | COC(=O)C1=C(O)/C(=C/c2ccc(OCC(=O)Nc3ccccc3)cc2)N=C1C | -2.77% (inactive) | 
88 | Cc1ccnc(N)c1 | -12.1% (inactive) | 
89 | C[N+]1(CC(O)COc2ccccc2)CCN(C(=O)c2ccc([N+](=O)[O-])cc2)CC1 (configuration not stated) | 5.86% (inactive) | 
90 | CN(C)c1nc(-c2cccnc2)nc(-c2ccc(Cl)cc2)c1C#N | -26.8% (inactive) | 
91 | O=C(C[C@H]1CC[C@H]2[C@@H](COC[C@H](O)CN2C(=O)c2ccccn2)O1)N1CCN(c2ccccc2)CC1 | -3.18% (inactive) | 
92 | COc1ccc(-c2c(-c3cc(OC)cc(OC)c3)n(C)c3ccc(-c4ccn[nH]4)cc23)cc1 |  | 25.9 µM (active)
93 | O=C(c1ccc2c(c1)OCO2)N1CCNc2ccccc2C1 | -12.9% (inactive) | 
94 | CCCn1c2ccccc2c2cnn(CC(=O)NCC3CCN(Cc4ccc(C)cc4)CC3)c(=O)c21 |  | 10.3 µM (active)
95 | Cc1ccnc(NC(=O)CCC(=O)N(CC(=O)NCc2ccccc2)Cc2ccco2)c1 | 9.59% (inactive) | 
96 | CCOC(=O)CSc1nc(C)cc2c1C(=O)OC2 | 9.81% (inactive) | 
97 | CC(C)CCOc1ccc(C(=O)Nc2cc(S(=O)(=O)N3CCOCC3)ccc2N2CCOCC2)cc1 |  | 5.8 µM (active)
